In PubChem BioAssay (NCI):
This is part of a sample that, as a whole, favours compounds with a hit. Of some 79,000 tested, about 15% had one in any assay. Calls of active or inactive are those of the source. No stated cut-off is given here; in the data, active means growth inhibition above about 70%; inactive means the rest.

Experiment: NCI Yeast Anticancer Drug Screen. Data for the sgs1 mgt1 strain (AID 161);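 further: 0% = growth of cultures given vehicle only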
Settings: S. cerevisiae sgs1 mgt1 strain, at 50.0 µM, stronger effect = higher value
Method in brief: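 Growth of a repair-deficient yeast mutant was monitored after compound treatment and expressed as inhibition relative to vehicle-treated cultures.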

SMILES | growth inhibition
C/C=C/C1OCC(C)(C)CO1 | -12.9% (inactive)
CCOC(=O)C(C(=O)OCC)C(C)(C)C | -28.2% (inactive)
O=C1C(=O)C(CCc2ccccc2)C(=O)/C1=C\c1ccccc1 (configuration not stated) | 10.6% (inactive)
O=C(O)C(=O)O.[Co+3].[NH-]C(Cc1ccccc1)C(=O)[O-].[NH-]CCN(CC[NH-])CC[NH-] (configuration not stated) | 8.8% (inactive)
O=C(O)CCc1c[nH]c(=S)[nH]1 | -5.85% (inactive)
Cc1c([N+](=O)[O-])cc(C(C)(C)C)c(OC(=O)C(Cl)(Cl)Cl)c1[N+](=O)[O-] | 73.9% (active)
COc1cc(NCCC(=O)O)c2ncccc2c1 | -41.9% (inactive)
CC(=O)OCCOC1c2ccccc2-c2ccccc21 | 18.2% (inactive)
COc1ccc2c(c1)N1CCc3cc(OC)c(OC)cc3C1C2 (configuration not stated) | 25.2% (inactive)
O=C(Nc1cccc2c1C(=O)c1cc(Cl)ccc1C2=O)c1ccccc1 | 4% (inactive)
O=c1c(CN(CCO)CCO)c(-c2ccccc2)sc2ccccc12 | -28.1% (inactive)
CCOP(=O)(OCC)C1=C(P(=O)(OCC)OCC)C(F)(F)C1(F)F | -6.7% (inactive)
C(=Nc1ccc2c(c1)Cc1ccccc1-2)c1ccc2c(c1)OCO2 | 9.75% (inactive)
CCCCOB(OCCCC)Oc1c(C(C)(C)C)cc(C)cc1C(C)(C)C | -2.55% (inactive)
CC1=CCC2N=C(c3ccccc3)CC2(C)C1=O (configuration not stated) | 24.3% (inactive)
COc1c2cc(C(C)(C)C)cc1CSCc1cc(C(C)(C)C)cc(c1OC)CCCCC2 | 16.2% (inactive)
O=C(N/N=C/C=C/c1ccccc1)c1ccccc1O | 56.2% (inactive)
